PubChem BioAssay AID1159580 (chemical genetic matrix, 2015)
Where “and” joins values, the source holds several entries; their conditions need not be identical. Identical values can stand only once. In all, about 5,500 compounds went through this assay and about 2,000 (36%) were called active. About 18% were inconclusive and are not listed. Rule as the data show it: active = normalized growth mostly below about 0.91 (no sharp cut-off); inconclusive = no clear call, values can overlap the other calls; inactive = mostly above about 0.92. The list shows a part of the results.

Assay: chemical genetic growth profiling, strain panel (AID 1159580);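 also: tested at 20 µM; growth read once vehicle control cultures reached saturation at 30 °C; 1 = growth at the plate median or of vehicle wells; lower values mean less growth of the strain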
Details: S. cerevisiae deletion strains, growth OD

Measured: normalized growth

COC(=O)[C@@H]1OC(=O)C2OC23[C@@]1(C)CCC1[C@]2(C)C(C[C@@H](O)[C@]13C)C(C)(C)[C@H](OC(C)=O)C[C@@H]2OC(C)=O (stereo not given in full)
inactive: locus YAL021C, strain ccr4, active compounds read low 1 | locus YAL026C, strain drs2, active compounds read low 1.01 | locus YAL030W, strain snc1, active compounds read low 1 | locus YBL061C, strain skt5, active compounds read low 1 | locus YBR009C, strain hhf1, active compounds read low 1.03 | locus YBR021W, strain FUR4, active compounds read low 0.993 | locus YBR023C, strain chs3, active compounds read low 0.997 | locus YBR171W, strain sec66, active compounds read low 0.995 | locus YBR229C, strain ROT2, active compounds read low 1.01 | locus YBR231C, strain swc5, active compounds read low 1.01 | locus YBR279W, strain paf1, active compounds read low 1 | locus YCL011C, strain gbp2, active compounds read low 1.01 | locus YCL016C, strain dcc1, active compounds read low 1 | locus YCL029C, strain bik1, active compounds read low 1.01 | locus YCL069W, strain vba3, active compounds read low 0.996 | locus YCR088W, strain abp1, active compounds read low 0.991 | locus YDL005C, strain med2, active compounds read low 0.987 | locus YDL035C, strain GPR1, active compounds read low 1.05 | locus YDL040C, strain nat1, active compounds read low 1 | locus YDL074C, strain BRE1, active compounds read low 1.06 | locus YDL101C, strain DUN1, active compounds read low 1.02 | locus YDL134C, strain PPH21, active compounds read low 1.02 | locus YDL185W, strain tfp1, active compounds read low 1.01 | locus YDL192W, strain arf1, active compounds read low 1.01 | locus YDR001C, strain nth1, active compounds read low 0.997 | locus YDR069C, strain doa4, active compounds read low 1.01 | locus YDR101C, strain arx1, active compounds read low 1.03 | locus YDR137W, strain rgp1, active compounds read low 1.03 | locus YDR150W, strain NUM1, active compounds read low 1.01 | locus YDR159W, strain sac3, active compounds read low 0.985 | locus YDR162C, strain NBP2, active compounds read low 1.03 | locus YDR195W, strain ref2 0.988 | locus YDR297W, strain sur2, active compounds read low 0.989 | locus YDR318W, strain mcm21, active compounds read low 0.995 | locus YDR334W, strain swr1, active compounds read low 1 | locus YDR335W, strain msn5, active compounds read low 1 | locus YDR388W, active compounds read low 1.01 | locus YDR392W, strain spt3, active compounds read low 1.01 | locus YDR502C, strain sam2, active compounds read low 1 | locus YEL003W, strain gim4, active compounds read low 1 | locus YEL037C, strain rad23, active compounds read low 1 | locus YEL061C, strain CIN8 (second series), active compounds read low 0.986 | locus YEL061C, strain CIN8, active compounds read low 1.01 | locus YER015W, strain faa2, active compounds read low 0.994 | locus YER016W, strain bim1, active compounds read low 1 | locus YER110C, active compounds read low 0.995 | locus YER111C, strain swi4, active compounds read low 1 | locus YER155C, strain BEM2 (second series), active compounds read low 1.01 | locus YER155C, strain BEM2, active compounds read low 0.989 | locus YER167W, strain BCK2, active compounds read low 1.02 | locus YFR010W, strain ubp6, active compounds read low 1.02 | locus YGL078C, strain dbp3, active compounds read low 1.01 | locus YGL086W, strain mad1, active compounds read low 0.996 | locus YGL167C, strain pmr1, active compounds read low 1 | locus YGL173C, strain kem1, active compounds read low 1 | locus YGL227W, strain vid30, active compounds read low 1.01 | locus YGL240W, strain doc1, active compounds read low 1 | locus YGL248W, strain PDE1, active compounds read low 1.01 | locus YGL253W, strain hxk2, active compounds read low 1.01 | locus YGR135W, strain pre9, active compounds read low 0.971 | locus YGR252W, strain gcn5, active compounds read low 0.966 | locus YHR013C, strain ard1, active compounds read low 0.989 | locus YHR027C, strain rpn1, active compounds read low 1 | locus YHR030C, strain SLT2, active compounds read low 0.998 | locus YHR079C, strain IRE1 (second series), active compounds read low 1 | locus YHR079C, strain IRE1, active compounds read low 1.01 | locus YHR094C, strain hxt1, active compounds read low 1.01 | locus YHR129C, strain ARP1, active compounds read low 0.999 | locus YHR142W, strain chs7, active compounds read low 1 | locus YHR200W, strain rpn10, active compounds read low 1.01 | locus YIL066C, strain RNR3, active compounds read low 1.03 | locus YIL073C, strain SPO22, active compounds read low 1.03 | locus YIL125W, strain kgd1, active compounds read low 0.997 | locus YIR030C, strain dcg1, active compounds read low 0.992 | locus YJL092W, strain hpr5, active compounds read low 0.997 | locus YJL095W, strain BCK1 (second series), active compounds read low 0.989 | locus YJL095W, strain BCK1, active compounds read low 1 and 0.991 | locus YJL115W, strain asf1, active compounds read low 0.995 | locus YJL129C, strain trk1, active compounds read low 0.995 | locus YJL134W, strain LCB3, active compounds read low 1.01 | locus YJL154C, strain vps35, active compounds read low 1.01 | locus YJL164C, strain tpk1, active compounds read low 1.02 | locus YJL166W, strain qcr8, active compounds read low 1.01 | locus YJL168C, strain set2, active compounds read low 0.998 | locus YJL187C, strain SWE1 (second series), active compounds read low 1 | locus YJL187C, strain SWE1, active compounds read low 1.01 | locus YJR066W, strain TOR1, active compounds read low 0.913 | locus YKL009W, strain mrt4, active compounds read low 0.998 | locus YKL068W, active compounds read low 1 | locus YKL085W, strain MDH1 (second series), active compounds read low 0.999 | locus YKL085W, strain MDH1, active compounds read low 0.999 | locus YKL160W, strain elf1, active compounds read low 1 | locus YKL190W, strain CNB1, active compounds read low 1.01 | locus YKR001C, strain vps1, active compounds read low 1.01 | locus YKR026C, strain gcn3, active compounds read low 0.993 | locus YKR091W, strain srl3, active compounds read low 0.999 | locus YLL001W, strain dnm1, active compounds read low 1.01 | locus YLL026W, active compounds read low 0.998 | locus YLL041C, strain sdh2, active compounds read low 0.995 | locus YLR027C, strain aat2, active compounds read low 1.01 | locus YLR039C, strain RIC1, active compounds read low 1.12 | locus YLR058C, strain SHM2, active compounds read low 1.02 | locus YLR102C, strain apc9, active compounds read low 1 | locus YLR113W, strain HOG1, active compounds read low 1.08 | locus YLR221C, strain rsa3, active compounds read low 0.999 | locus YLR258W, strain gsy2, active compounds read low 1.01 | locus YLR262C, strain YPT6 (second series), active compounds read low 0.997 | locus YLR268W, strain sec22, active compounds read low 1.02 | locus YLR320W, strain mms22, active compounds read low 1 | locus YLR330W, strain CHS5, active compounds read low 1.01 | locus YLR342W, strain FKS1, active compounds read low 1 | locus YLR357W, strain rsc2, active compounds read low 0.969 | locus YLR370C, strain arc18, active compounds read low 1.01 | locus YLR371W, strain rom2, active compounds read low 0.988 | locus YLR384C, strain iki3, active compounds read low 0.988 | locus YLR418C, strain cdc73, active compounds read low 0.972 | locus YML016C, strain PPZ1, active compounds read low 1.01 | locus YML032C, strain rad52, active compounds read low 1.01 | locus YML120C, strain ndi1, active compounds read low 0.994 | locus YML124C, strain tub3, active compounds read low 0.987 | locus YMR058W, strain fet3, active compounds read low 1.01 | locus YMR078C, strain ctf18, active compounds read low 1 | locus YMR125W, strain sto1, active compounds read low 0.987 | locus YMR129W, active compounds read low 0.996 | locus YMR205C, strain PFK2, active compounds read low 1.01 | locus YMR223W, strain ubp8, active compounds read low 0.985 | locus YMR231W, strain pep5, active compounds read low 0.994 | locus YMR307W, strain GAS1, active compounds read low 0.996 | locus YNL067W, strain RPL9B, active compounds read low 1.01 | locus YNL071W, strain lat1, active compounds read low 0.997 | locus YNL183C, strain NPR1, active compounds read low 0.95 | locus YNL209W, strain ssb2, active compounds read low 1.01 | locus YNL233W, strain BNI4, active compounds read low 1.01 | locus YNL248C, strain rpa49, active compounds read low 0.997 | locus YNL250W, strain rad50, active compounds read low 1 | locus YNL271C, strain bni1, active compounds read low 1.01 | locus YNL298W, strain CLA4, active compounds read low 1.01 | locus YNL307C, strain MCK1, active compounds read low 1.01 | locus YNL322C, strain KRE1 (second series), active compounds read low 0.998 | locus YNL322C, strain KRE1, active compounds read low 1.02 | locus YNR049C, strain mso1, active compounds read low 0.988 | locus YNR052C, strain pop2, active compounds read low 0.996 | locus YOL012C, strain htz1 0.946 | locus YOL147C, strain pex11, active compounds read low 0.998 | locus YOR001W, strain rrp6, active compounds read low 1.03 | locus YOR061W, strain CKA2, active compounds read low 1.02 | locus YOR069W, strain VPS5, active compounds read low 1.01 | locus YOR070C, strain gyp1, active compounds read low 1 | locus YOR080W, strain dia2, active compounds read low 1.01 | locus YOR083W, strain WHI5, active compounds read low 1 | locus YOR106W, strain vam3, active compounds read low 1.02 | locus YOR136W, strain idh2, active compounds read low 0.989 | locus YOR144C, strain elg1, active compounds read low 1.01 | locus YOR184W, strain ser1, active compounds read low 1.01 | locus YOR231W, strain MKK1, active compounds read low 1.01 | locus YOR265W, strain rbl2, active compounds read low 0.983 | locus YOR270C, strain vph1, active compounds read low 1.02 | locus YOR290C, strain snf2, active compounds read low 1 | locus YOR316C, strain cot1, active compounds read low 1 | locus YPL051W, strain arl3, active compounds read low 1.01 | locus YPL055C, strain LGE1, active compounds read low 1.03 | locus YPL078C, strain atp4, active compounds read low 1.01 | locus YPL106C, strain sse1, active compounds read low 0.999 | locus YPL240C, strain hsp82, active compounds read low 1 | locus YPL256C, strain CLN2, active compounds read low 1.01 | locus YPR119W, strain clb2, active compounds read low 1 | locus YPR141C, strain kar3, active compounds read low 1 | locus YPR163C, strain tif3, active compounds read low 1.01 | locus YPR167C, strain met16, active compounds read low 1 | strain wtn01, active compounds read low 1
